# Data: PubChem BioAssay
# The source made the active and inactive calls.
# Columns and labels:
# [1] = binders of probe aFSTL3 on microarray, primary screen, stem cell growth factor project, biochemical, small-molecule microarray, fluorescence 635/667 (AID 1064); conditions: higher = more signal;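 also: measures binding of the biotinylated anti-FSTL3 antibody to printed compounds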
# [2] = binders from COS7 lysate, DM2A8 probe, primary screen, torsin A project, cell lysate, small-molecule microarray, fluorescence 635/667 (AID 1065); conditions: higher = more signal, COS7 lysate expressing mutant human TOR1A
# [3] = binders of probe aFGF2 on microarray, primary screen, stem cell growth factor project, biochemical, small-molecule microarray, fluorescence 635/667 (AID 1067); conditions: higher = more signal;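 also: measures binding of biotinylated aFGF2 protein to printed compounds on slides; z-score merges feature fluorescence and signal-to-noise across triplicate slides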
# [4] = binders of probe aFGF10 on microarray, primary screen, stem cell growth factor project, biochemical, small-molecule microarray, fluorescence 635/667 (AID 1071); conditions: higher = more signal;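 also: score merges 667 nm spot intensity and signal to noise from triplicate slides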
# [5] = molecular target: Neurogenic locus notch homolog protein 2 (Homo sapiens) (UniProt Q04721); assay: Notch2 binders on small-molecule microarrays, primary screen, biochemical, small-molecule microarray, 635 nm fluorescence, stem cell growth factors (AID 1073); conditions: Notch2 binding, higher = more signal
# [6] = molecular target: Pro-neuregulin-1, membrane-bound isoform (Homo sapiens) (UniProt Q02297); assay: NRG1 binders on small-molecule microarrays, primary screen, psychiatric disease protein project, biochemical, small-molecule microarray, fluorescence 635/667 (AID 1075); conditions: NRG1 binding, 635 nm fluorescence, higher = more signal;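 also: score combines 667 nm spot fluorescence with signal to noise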
# [7] = test system: Neuregulin-1 EGF-like domain; assay: binders of neuregulin-1 EGF-like domain, primary screen, biochemical, small-molecule microarray, 635 nm fluorescence (AID 1081); conditions: small-molecule microarray binding, higher = more signal;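 also: binding of the protein to compounds printed on small-molecule microarray slides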
# [8] = FRG1 promoter luciferase signal modulators, primary screen, FRG1 inhibition for FSHD, cell-based, C2C12 myotubes, firefly/Renilla luciferase, luminescence (AID 1084); conditions: higher = more signal, called active from +8 up or from −8 down
# [9] = binders of probe aFST on microarray, primary screen, stem cell growth factor project, biochemical, small-molecule microarray, fluorescence 635/667 (AID 1086); conditions: higher = more signal;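 also: score merges 667 nm fluorescence with signal-to-noise of each printed compound spot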
# [10] = binders of probe aHhip on microarray, primary screen, stem cell growth factor project, biochemical, small-molecule microarray, fluorescence 635/667 (AID 1087); conditions: higher = more signal;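 also: score merges spot fluorescence at 667nm with spot signal to noise ratio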
# Pro-neuregulin-1, membrane-bound isoform (Homo sapiens), sequence (Q02297 whole entry, looked up, the tested form may be a part, canonical isoform): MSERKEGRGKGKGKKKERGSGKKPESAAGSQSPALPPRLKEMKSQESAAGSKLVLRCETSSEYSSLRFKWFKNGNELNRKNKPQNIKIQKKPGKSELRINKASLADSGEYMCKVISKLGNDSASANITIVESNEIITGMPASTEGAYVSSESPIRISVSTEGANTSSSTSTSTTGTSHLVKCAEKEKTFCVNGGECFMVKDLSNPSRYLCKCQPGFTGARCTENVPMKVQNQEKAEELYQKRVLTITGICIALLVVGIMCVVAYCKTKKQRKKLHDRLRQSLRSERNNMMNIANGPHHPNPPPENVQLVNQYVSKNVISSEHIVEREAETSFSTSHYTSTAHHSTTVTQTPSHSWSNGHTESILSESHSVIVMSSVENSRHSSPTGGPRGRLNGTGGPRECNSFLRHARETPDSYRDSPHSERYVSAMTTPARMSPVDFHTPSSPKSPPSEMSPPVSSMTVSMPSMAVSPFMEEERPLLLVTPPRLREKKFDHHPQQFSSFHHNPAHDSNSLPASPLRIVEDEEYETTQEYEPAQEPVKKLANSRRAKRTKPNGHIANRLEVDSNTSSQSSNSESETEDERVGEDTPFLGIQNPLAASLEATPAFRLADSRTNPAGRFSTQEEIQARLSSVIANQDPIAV
# Neurogenic locus notch homolog protein 2 (Homo sapiens), sequence (Q04721 whole entry, looked up, canonical isoform): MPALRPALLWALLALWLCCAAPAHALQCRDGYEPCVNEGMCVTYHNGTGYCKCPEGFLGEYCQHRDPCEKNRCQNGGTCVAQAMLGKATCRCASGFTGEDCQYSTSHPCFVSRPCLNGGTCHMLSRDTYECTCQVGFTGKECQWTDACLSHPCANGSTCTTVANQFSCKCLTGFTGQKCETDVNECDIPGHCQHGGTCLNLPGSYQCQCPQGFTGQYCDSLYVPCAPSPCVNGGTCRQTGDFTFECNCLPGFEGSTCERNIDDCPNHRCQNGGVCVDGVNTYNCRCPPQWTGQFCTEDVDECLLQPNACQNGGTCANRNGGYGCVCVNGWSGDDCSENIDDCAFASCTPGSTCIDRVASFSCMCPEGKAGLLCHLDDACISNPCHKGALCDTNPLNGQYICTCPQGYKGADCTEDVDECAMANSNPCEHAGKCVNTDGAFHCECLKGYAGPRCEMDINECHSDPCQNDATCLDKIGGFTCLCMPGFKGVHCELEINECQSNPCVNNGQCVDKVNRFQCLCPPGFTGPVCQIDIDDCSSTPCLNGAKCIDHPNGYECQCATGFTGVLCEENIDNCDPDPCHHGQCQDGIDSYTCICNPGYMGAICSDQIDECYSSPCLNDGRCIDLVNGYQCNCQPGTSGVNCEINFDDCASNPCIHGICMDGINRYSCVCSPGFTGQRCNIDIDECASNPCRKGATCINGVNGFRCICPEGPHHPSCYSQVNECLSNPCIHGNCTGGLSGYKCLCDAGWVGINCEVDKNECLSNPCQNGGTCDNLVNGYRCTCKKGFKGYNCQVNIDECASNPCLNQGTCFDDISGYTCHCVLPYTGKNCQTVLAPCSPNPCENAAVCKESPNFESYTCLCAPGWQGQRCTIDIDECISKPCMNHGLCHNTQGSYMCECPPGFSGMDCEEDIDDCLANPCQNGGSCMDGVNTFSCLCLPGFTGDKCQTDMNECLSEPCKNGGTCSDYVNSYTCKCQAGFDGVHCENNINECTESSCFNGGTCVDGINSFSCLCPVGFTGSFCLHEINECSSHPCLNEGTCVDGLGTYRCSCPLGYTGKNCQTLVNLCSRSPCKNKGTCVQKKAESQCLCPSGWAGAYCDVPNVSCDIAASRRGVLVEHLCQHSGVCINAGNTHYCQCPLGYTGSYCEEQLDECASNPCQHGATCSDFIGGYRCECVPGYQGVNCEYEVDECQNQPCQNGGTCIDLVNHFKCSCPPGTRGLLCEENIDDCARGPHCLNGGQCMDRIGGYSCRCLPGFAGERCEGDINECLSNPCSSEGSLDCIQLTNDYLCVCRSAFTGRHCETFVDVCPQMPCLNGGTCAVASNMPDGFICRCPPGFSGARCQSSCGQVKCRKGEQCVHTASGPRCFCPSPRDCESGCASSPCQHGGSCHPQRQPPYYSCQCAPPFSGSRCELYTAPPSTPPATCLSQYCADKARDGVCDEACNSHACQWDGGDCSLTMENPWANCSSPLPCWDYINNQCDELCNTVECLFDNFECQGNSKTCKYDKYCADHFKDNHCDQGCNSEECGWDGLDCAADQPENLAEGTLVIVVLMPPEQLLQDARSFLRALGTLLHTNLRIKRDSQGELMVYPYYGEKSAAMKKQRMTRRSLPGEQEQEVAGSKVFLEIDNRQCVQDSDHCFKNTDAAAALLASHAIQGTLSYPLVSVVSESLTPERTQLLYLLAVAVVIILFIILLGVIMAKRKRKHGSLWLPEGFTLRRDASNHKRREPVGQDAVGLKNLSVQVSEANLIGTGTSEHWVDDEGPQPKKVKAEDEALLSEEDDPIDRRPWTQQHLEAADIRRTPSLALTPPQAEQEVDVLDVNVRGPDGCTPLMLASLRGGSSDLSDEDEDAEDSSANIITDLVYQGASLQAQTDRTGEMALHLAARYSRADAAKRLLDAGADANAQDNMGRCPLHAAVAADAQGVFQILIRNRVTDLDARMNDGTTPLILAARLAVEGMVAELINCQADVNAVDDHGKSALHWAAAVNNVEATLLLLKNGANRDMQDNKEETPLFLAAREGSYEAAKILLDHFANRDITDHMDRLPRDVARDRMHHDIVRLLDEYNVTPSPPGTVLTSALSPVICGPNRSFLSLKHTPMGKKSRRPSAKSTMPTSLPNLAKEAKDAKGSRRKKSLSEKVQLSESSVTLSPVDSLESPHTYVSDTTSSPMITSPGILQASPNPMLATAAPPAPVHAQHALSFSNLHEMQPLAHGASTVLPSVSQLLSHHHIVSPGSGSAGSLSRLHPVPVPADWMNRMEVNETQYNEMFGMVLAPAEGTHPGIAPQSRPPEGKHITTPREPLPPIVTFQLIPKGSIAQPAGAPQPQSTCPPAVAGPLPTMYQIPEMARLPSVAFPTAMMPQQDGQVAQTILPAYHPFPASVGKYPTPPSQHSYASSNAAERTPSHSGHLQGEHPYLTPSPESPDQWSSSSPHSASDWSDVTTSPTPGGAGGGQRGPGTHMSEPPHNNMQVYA
SMILES,composite z-score [1],composite z-score [2],composite z-score [3],composite z-score [4],composite z-score [5],composite z-score [6],composite z-score [7],z-score [8],composite z-score [9],composite z-score [10]
N#Cc1ccc(NN2C(C(O)c3ccc(B(O)O)cc3)C=CC3CN(c4ccccc4)C(=O)C32)cc1 (stereo not given),0.057,0.239,-0.0893,0.0196,0.074,0.501,1.07,3.26 (inactive),-0.0118,-0.439
COC(=O)[C@@]1(Cc2ccc(OC)cc2)[C@H]2c3cc(C(=O)N(C)C)n(Cc4c(CO)[nH]cc(C)c4=O)c3C[C@H]2CN1C(=O)c1ccccc1,0.466,0.249,-0.015,-0.112,1.56,2.09,1.37,2.07 (inactive),1.47,1.81
C=C(CC1([C@@H](NP(=O)(c2ccccc2)c2ccccc2)[C@H]2C[C@@H]2CCCC)CC1)c1cccc(OC)c1,0.511,-0.411,0.112,0.343,1.47,0.0917,0.737,1.5 (inactive),1.66,0.579
CCCCN1CC=CC23O[C@@H]4/C=C\CCCOC(=O)C4[C@H]2C(=O)N(CCCCCCO)[C@@H]3C1=O (stereo not given in full),0.179,-0.619,-0.144,-0.785,-0.868,2.04,1.15,-1.38 (inactive),-1.09,-0.0994
C[N+](C)(C)CCCC[C@@H]1NC(=O)[C@H]2C[C@@H](C(=O)O)[C@@H](c3ccc(O)cc3)N2C1=O,0.348,0.211,-0.133,-0.0114,0.288,0.45,1.3,4.06 (inactive),-0.166,-0.199
COc1ccc(C(=O)Nc2cccc(CN3C(=O)[C@]4(O[C@H](CC(=O)N(CCO)Cc5ccccc5)[C@@H]([Si](C)(C)c5ccc(OC)cc5)[C@@H]4C)c4ccccc43)c2)cc1,-0.211,0.333,-0.0695,0.792,0.784,0.61,0.958,-1.07 (inactive),-0.16,0.2
[N-]=[N+]=Nc1ccccc1C[C@]1(C(N)=O)COC(c2ccc(OCCCO)cc2)=N1,1.05,-0.455,0.0247,0.149,0.278,1.81,1.34,3.48 (inactive),0.236,-0.0618
C=C(COC)C(=O)CC[C@H](OC(C)=O)c1ccc(CO)o1,-0.374,0.275,-0.148,0.265,-0.0537,0.0866,0.0976,-0.28 (inactive),-0.225,-0.132
CC(C)C[C@@H]1NC(=O)[C@@H]2C[C@H](C(=O)NCCCCCCNC(=O)CS)[C@H](c3ccc(O)cc3)N2C1=O,-0.0857,1.48,-0.0202,0.938,0.604,1.35,1.37,0.0812 (inactive),0.694,-0.0346
COc1cc(CO)cc(I)c1O[C@H]1C=C(C(=O)NCCO)C[C@@H](N(CCN2CCOCC2)C(=O)C2CCCO2)[C@@H]1O (stereo not given in full),-0.351,0.193,-0.109,0.228,1.14,-0.34,0.201,0.104 (inactive),0.0496,-0.0383
COCCOC(=O)N1C(=O)[C@@]2(c3cc(C#CCNC(N)=O)ccc31)[C@H](C(=O)N1CCN(c3ncccn3)CC1)[C@H]1C(=O)O[C@H](c3ccccc3)[C@H](c3ccccc3)N1[C@@H]2c1ccc(O)cc1,-1.35,0.0122,-0.282,-0.129,-1.15,-0.37,-0.475,-1.04 (inactive),-0.874,-0.769
C[C@H]1C2[C@H](Cc3ccccc3)NC(=O)[C@]23C(=O)N[C@@H](Cc2ccccc2)C(=O)N2CCC[C@H]2C(=O)NC/C=C/CC/C=C/C3[C@@H]2O[C@]12C (stereo not given in full),0.0522,0.483,-0.129,0.75,0.237,0.0519,1.03,1.28 (inactive),0.101,-0.0618
CCOC(=O)C1=CCC(c2ccncc2)N(S(=O)(=O)c2ccc(C)cc2)C1 (stereo not given),-0.149,-0.128,-0.0459,1.03,1.32,2.03,1.21,-1.41 (inactive),0.981,-0.0735
COCCOC(=O)N1C(=O)[C@@]2(c3cc(C#CCC(C(=O)OC)C(=O)OC)ccc31)[C@H](C(=O)N1CCc3cc(OC)c(OC)cc3C1)[C@H]1C(=O)O[C@H](c3ccccc3)[C@H](c3ccccc3)N1[C@@H]2c1ccccc1OCCO,-0.308,0.399,-0.0608,0.375,1.44,0.875,1.22,-0.223 (inactive),0.651,-0.204
O=C1NC(=O)C2C1C=CC(C(O)C(O)CO)N2Nc1ccccn1 (stereo not given),-0.304,-0.0729,-0.154,0.383,0.864,0.548,0.515,-0.708 (inactive),0.0126,-0.191
CCOC(=O)C[C@H]1[C@H](OC(=O)c2ccccc2-c2ccccc2)[C@@H](NC(=O)CC(C)C)c2cc(OCCCO)ccc2N1C(=O)c1ccccc1,-0.565,0.115,-0.0632,0.351,0.527,0.092,0.606,0.077 (inactive),0.324,-0.137
C=C(COC)C(=O)CC[C@@H](OC(=O)c1ccccc1-c1ccccc1C(=O)O)c1ccccc1OCCO,-0.167,2.13,-0.0543,1.27,0.468,-0.189,1.12,0.896 (inactive),-0.168,-0.236
CC(C)N1C(=O)[C@@]2(Cc3ccccc31)c1ccccc1C(=O)N(Cc1ccccc1)[C@H]2c1ccc(CO)cc1,-0.244,-0.164,-0.204,-0.125,-0.291,0.251,0.322,-0.0076 (inactive),-0.0754,-0.391
CC(C)c1ccc(NN2C(C(O)c3ccccc3)C=CC3C(=O)N(c4ccccc4)C(=O)C32)cc1 (stereo not given),0.744,0.141,0.117,0.885,1.42,0.905,0.793,1.47 (inactive),1.13,-0.265
CCCCC=C[C@@H](NC(=O)C(C)(C)C)c1ccccc1,0.0905,0.161,0.0775,0.57,1.5,1.07,0.357,-0.751 (inactive),0.553,0.388
COc1ccc(CCNC(=O)[C@@]2(c3ccc([N+](=O)[O-])cc3)CC(=O)N(C3CCCCC3)[C@@H]2c2ccc(CO)cc2I)cc1,0.897,0.0603,0.0903,0.33,0.964,0.486,0.827,-1.64 (inactive),-0.121,0.386
